Data as given in PubChem BioAssay AID652197 (Broad Institute, 2013).
Values joined by “and” are separate entries in the source; they are usually repeats but may differ in a detail not shown here. Identical values can stand only once. Screen size: about 340,000 compounds; about 500 (0.15%) were called active.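 Rule for the calls: active = mean replicate inhibition of at least 30%, or all replicates individually reaching that 30% level; inactive = mean below 30% and not every replicate reaching it.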 Many of the other results were omitted from the sample, so actives are more common in it than they were.

Molecular target: Endoplasmic reticulum aminopeptidase 1 (Homo sapiens) (UniProt Q9NZ08)
Experiment: human ERAP1 aminopeptidase inhibitors, primary screen, biochemical, single point, plate reader (AID 652197);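 note: 0% = neutral control wells and 100% = L-leucinethiol positive control wells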
Conditions: recombinant ERAP1, Leu-AMC fluorescence, 60 min; at 10.7 µM; active compounds read high

Chain of Endoplasmic reticulum aminopeptidase 1 (Homo sapiens) (Q9NZ08 whole entry, looked up): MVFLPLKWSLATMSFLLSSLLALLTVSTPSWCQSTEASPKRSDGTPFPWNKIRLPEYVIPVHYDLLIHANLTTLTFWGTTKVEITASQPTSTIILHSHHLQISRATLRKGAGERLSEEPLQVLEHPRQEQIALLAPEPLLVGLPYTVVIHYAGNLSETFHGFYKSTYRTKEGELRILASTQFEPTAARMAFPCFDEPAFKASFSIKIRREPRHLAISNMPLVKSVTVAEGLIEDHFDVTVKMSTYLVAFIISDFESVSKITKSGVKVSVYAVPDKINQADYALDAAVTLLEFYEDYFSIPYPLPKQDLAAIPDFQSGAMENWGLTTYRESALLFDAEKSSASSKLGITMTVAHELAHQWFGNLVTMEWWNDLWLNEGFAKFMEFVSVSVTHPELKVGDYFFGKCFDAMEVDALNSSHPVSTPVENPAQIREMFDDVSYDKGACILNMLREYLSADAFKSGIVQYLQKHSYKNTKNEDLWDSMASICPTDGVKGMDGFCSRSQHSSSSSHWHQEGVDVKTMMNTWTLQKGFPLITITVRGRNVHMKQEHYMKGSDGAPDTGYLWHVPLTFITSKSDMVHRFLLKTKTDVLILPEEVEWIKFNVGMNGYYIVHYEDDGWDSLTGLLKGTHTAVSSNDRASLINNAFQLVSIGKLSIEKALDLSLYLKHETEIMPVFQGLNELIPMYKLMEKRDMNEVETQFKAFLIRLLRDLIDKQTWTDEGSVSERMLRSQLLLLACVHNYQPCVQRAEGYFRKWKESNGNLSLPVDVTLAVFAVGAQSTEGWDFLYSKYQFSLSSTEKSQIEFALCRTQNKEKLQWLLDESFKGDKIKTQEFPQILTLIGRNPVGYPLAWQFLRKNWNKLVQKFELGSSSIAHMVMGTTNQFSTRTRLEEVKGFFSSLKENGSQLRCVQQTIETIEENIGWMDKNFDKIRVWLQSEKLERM

inhibition, active:
Cc1cccn2c(=O)c3cc(C(=O)NCCN4CCOCC4)c(=N)n(Cc4cccnc4)c3nc12 54.5%
COc1ccc(C(=O)NCc2nnc(SCCOc3ccccc3)n2C)cc1 31.3%
O=C(O)c1[nH]c2ccccc2c1C(c1cccc(O)c1)c1c(C(=O)O)[nH]c2ccccc12 34.8%
O=C(CN1C(=O)NC2(CCCCC2)C1=O)N1CCN(C(=O)c2cccs2)CC1 37.4%
Cc1nc2ccc(N)nc2nc1C 31.2%

inhibition, inactive:
Cc1ccc(S(=O)(=O)CCC(=O)OCC(=O)NCCc2ccc(S(N)(=O)=O)cc2)cc1 -0.437%
O=C(C[C@@H]1C=C[C@H](NC(=O)C2CCC2)[C@@H](CO)O1)NCC1CC1 0.604%
O=C(C[C@H]1CC[C@H]2[C@@H](COC[C@@H](O)CN2Cc2nccs2)O1)NCc1ccccc1Cl 0.949%
C[C@H]1CN([C@@H](C)CO)C(=O)c2cc(NC(=O)Cn3cnnn3)ccc2O[C@H]1CN(C)S(C)(=O)=O -0.7%
Cc1noc(C)c1C(=O)N(C)C[C@H]1OCc2ccccc2-c2c(n(C)c3ccccc23)C(=O)N([C@@H](C)CO)C[C@H]1C -0.288%
COc1ccc(S(=O)(=O)Nc2ccc3c(c2)C(=O)N([C@@H](C)CO)C[C@H](C)[C@H](CN(C)S(=O)(=O)c2c(C)noc2C)OCCCC[C@@H](C)O3)cc1 -3.22%
C[C@@H]1CCCCO[C@H](CN(C)C(=O)c2ccccc2)[C@H](C)CN([C@@H](C)CO)C(=O)c2cc(NC(=O)Nc3ccc4c(c3)OCO4)ccc2O1 -5.55%
Cc1nc2cccnc2nc1C 1.29%
CO[C@@H]1CC[C@@H]2CCOc3c(C#N)cccc3C(=O)N(C)C[C@@H](OC)[C@@H](C)C(=O)N(C)C[C@H]1O2 -3.74%
CC(C)NC(=O)N1[C@H](CO)[C@H](c2ccccc2)C12CN(C(=O)Cc1cccnc1)C2 0.883%
O=C1CN(C(=O)CN2C(=O)NC3(CCCCC3)C2=O)c2ccccc2N1 -1.69%
COc1ccccc1C#Cc1ccc([C@@H]2[C@H](CO)N3CCCCN(CCC(F)(F)F)C[C@@H]23)cc1 -1.03%
CO[C@@H]1CC[C@@H]2CCOc3c(C#N)cccc3C(=O)N(C)C[C@H](C)C(=O)N(C)C[C@H]1O2 0.999%
C[C@@H]1CCCCO[C@H](CN(C)Cc2ccc(C(F)(F)F)cc2)[C@@H](C)CN([C@@H](C)CO)C(=O)c2cc(NC(=O)c3ccncc3)ccc2O1 -3.82%
COc1ccc(C#Cc2cnc3c(c2)C(=O)N([C@H](C)CO)C[C@@H](C)[C@@H](CN(C)C(=O)CN(C)C)O3)cc1 6.88%
C[C@H](CO)N1C[C@H](C)[C@H](CN(C)C(=O)Nc2ccc(C(F)(F)F)cc2)Oc2ccc(NS(=O)(=O)c3cn(C)cn3)cc2CC1=O 2.19%
C[C@H](CO)N1C[C@H](C)[C@H](CN(C)C(=O)c2ccccc2)OCCCC[C@H](C)Oc2ccc(N(C)C)cc2C1=O 1.85%
COc1ccc2c3c(n(C)c2c1)[C@@H](CO)N(C(=O)CN1CCOCC1)CC31CCN(C(=O)C2CC2)CC1 -0.976%
Cc1noc(C)c1NC(=O)N(C)C[C@@H]1OCCCC[C@H](C)Oc2ccc(NC(=O)C3CCCCC3)cc2C(=O)N([C@H](C)CO)C[C@@H]1C 1.95%
C/C=C/c1ccc(C2[C@H]3CNC[C@@H]2N3C(=O)Nc2cc(F)ccc2F)cc1 (stereo partly specified) 0.659% and 1.15%
COc1ccc(CCn2c(=N)c(C(=O)NCC3CCCO3)cc3c(=O)n4cccc(C)c4nc32)cc1OC (stereo unspecified) 1.75%
O=C(N[C@H]1C=C[C@@H](CC(=O)N2CCc3ccccc3C2)O[C@@H]1CO)C1CCOCC1 -0.073%
COc1ccc(NC(=O)N2CC(=O)N3[C@H](CO)[C@@H](c4ccc(C#CCC5CCCC5)cc4)[C@H]3C2)cc1 -1.79%
O=C(c1ccc(F)cc1)N1CC(=O)N2[C@@H](CO)[C@@H](c3ccc(C#Cc4ccc(F)cc4)cc3)[C@@H]2C1 -1.04%
O=C(C[C@@H]1C=C[C@H](NC(=O)Nc2ccccc2F)[C@H](CO)O1)NCc1ccc(F)cc1 -4.09%
Cc1ccccc1S(=O)(=O)N1[C@H](C#N)[C@H](c2ccccc2)[C@@H]1CO 1.23%
COc1ccc(NC(=O)N2CC(=O)N3[C@H](CO)[C@@H](c4ccc(-c5ccc(C)cc5)cc4)[C@H]3C2)cc1 1.13%
CC(C)C#Cc1cnc2c(c1)C(=O)N([C@H](C)CO)C[C@H](C)[C@@H](CN(C)C(=O)Nc1cc(F)ccc1F)O2 1.03%
O=C(Nc1cccc(Cl)c1)N[C@@H]1CC[C@@H](CCNC(=O)C2CCOCC2)O[C@@H]1CO -1.57%
O=C(C[C@@H]1CC[C@H](NC(=O)CN2CCOCC2)[C@@H](CO)O1)NCCc1ccccc1 0.528%
C[C@@H]1CN([C@H](C)CO)C(=O)c2cc(NS(C)(=O)=O)ccc2O[C@H]1CN(C)C(=O)Nc1cccc2ccccc12 0.237%
CCC(CC)NC(=O)/C=C/c1cccc([N+](=O)[O-])c1 4.03%
CO[C@@H]1CN(C)C(=O)c2cc(NC(=O)C3CCOCC3)ccc2OC[C@H](C)N(Cc2cccnc2)C[C@H]1C 0.791%
Cc1nc(N2[C@H](CO)[C@H](c3ccccc3)[C@H]2CNCC2CCC2)sc1C 2.07%
CCCc1cn(CC[C@@H]2CC[C@H](NS(=O)(=O)c3ccccc3Cl)[C@H](CO)O2)nn1 4.02%
COc1ccc(S(=O)(=O)N(C)C[C@@H]2Oc3ccc(NC(=O)C4CC4)cc3CC(=O)N([C@@H](C)CO)C[C@H]2C)cc1 -1.45%
Cc1ccc(S(=O)(=O)Nc2ccc3c(c2)C(=O)N([C@H](C)CO)C[C@@H](C)[C@@H](CN(C)S(C)(=O)=O)OCCCC[C@@H](C)O3)cc1 3.3%
O=C(Cc1ccccn1)N[C@H]1CC[C@H](CCn2cc(-c3ccc(F)cc3)nn2)O[C@H]1CO -3.36%
CC(C)c1cn(CC[C@@H]2CC[C@@H](NC(=O)C3CC3)[C@H](CO)O2)nn1 -4.66%
CO[C@@H]1CN(C)C(=O)c2ccc(NC(=O)Nc3c(C)noc3C)cc2OC[C@@H](C)N(C(=O)Nc2cccc(Cl)c2)C[C@H]1C -0.693%
C/C=C/c1ccc2c(c1)[C@H]1[C@H](CCN1S(=O)(=O)c1cn(C)cn1)[C@H](CO)N2 -3.06%
O=C(CCN1CCCCC1)NCC[C@@H]1CC[C@H](NS(=O)(=O)c2cccc(Cl)c2)[C@H](CO)O1 -1.39%
C/C=C/c1ccc([C@H]2[C@H](CO)N(C(=O)CN(C)C)C23CN(C(=O)C2CC2)C3)cc1 -1.65%
COc1ccc(CC(=O)NCc2nnc(SCC(=O)Nc3nccs3)n2C)cc1 1.32%
O=C(Nc1ccccc1F)N1CC(=O)N2[C@H](C1)[C@@H](c1ccc(C#CC3CC3)cc1)[C@@H]2CO -0.691%
O=C(Cc1ccccc1)N1C[C@@H]2[C@H](c3ccccc31)[C@@H](CO)N2C(=O)C1CCOCC1 -0.84%
CCC(=O)N1CC2(C1)[C@@H](c1ccc(C3=CCCC3)cc1)[C@@H](CO)N2C(=O)COC -3.58%
Cc1noc(C)c1NC(=O)N(C)C[C@@H]1OCCCC[C@H](C)Oc2ccc(NS(=O)(=O)c3c(C)noc3C)cc2C(=O)N([C@@H](C)CO)C[C@@H]1C -2.92%
COc1ccc(NC(=O)Nc2ccc3c(c2)C(=O)N([C@@H](C)CO)C[C@@H](C)[C@H](CN(C)S(=O)(=O)c2cccs2)O3)cc1 2.02%
Cc1noc(C)c1S(=O)(=O)Nc1cccc2c1O[C@@H](CN(C)S(=O)(=O)c1cn(C)cn1)[C@@H](C)CN([C@H](C)CO)C2=O 1.15%
CCCC#Cc1ccc([C@H]2[C@H]3CN(C(=O)c4cccnc4)CC(=O)N3[C@H]2CO)cc1 -1.39%
O=C(NC1=CC(=O)c2ccccc2C1=O)c1ccccc1 2.97%
O=C(Nc1cccc([N+](=O)[O-])c1)Nn1cnnc1 -4.32%
COc1ccc(NC(=O)N(C)C[C@@H]2OCCCC[C@@H](C)Oc3ccc(NS(C)(=O)=O)cc3C(=O)N([C@@H](C)CO)C[C@H]2C)cc1 4.38%
COc1ccc2c3c([nH]c2c1)[C@@H](CO)N(S(C)(=O)=O)CC31CN(CC2CC2)C1 -2.67%
Cc1ccccc1NC(=O)Cc1nc(COC(=O)CNC(=O)c2ccc(Cl)cc2Cl)cs1 -1.49%
CN(C)C(=O)c1cccc(-c2ccc([C@H]3[C@H]4CN(C(=O)Cc5ccccc5)CC(=O)N4[C@H]3CO)cc2)c1 1.83%
O=C(C1CCC1)N1CC(=O)N2[C@H](C1)[C@@H](c1ccc(-c3ccccc3F)cc1)[C@@H]2CO -0.661%
O=C(NC1Cc2ccccc2C1)[C@H]1[C@H](CO)[C@H]2Cn3c(ccc(C4=CCCCC4)c3=O)[C@H]2N1CC1CC1 -5.27%
CN1CCN(C(=O)C[C@H]2CC[C@H]3[C@@H](COC[C@H](O)CN3CC3CCCC3)O2)CC1 1.07%
CCCNC(=O)Nc1ccc2c(c1)C(=O)N(C)C[C@H](OC)[C@H](C)CN[C@@H](C)CO2 -2.85%
